Inconclusive results are not listed. Activity calls are given as the source filed them. Calls follow the shape of the dose curve; as a rule, active = well fitted curve in the direction sought with a large enough effect; inconclusive = small, poorly fitted or top-dose-only effect, or another doubt; inactive = no such curve, though single readings can be large; an effect the other way counts as inactive or inconclusive.
How the values were obtained:
[1] = Quantitative High-Throughput drug screen in 47 multiple myeloma cell lines against the NCATS MIPE library collection: MOLP8_DSMZ cell viability assay (AID 1918977); also: nearly all actives have a fitted effect of over 45% in size
How it was run: (§1)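 500 cells/well per myeloma line exposed to pinned MIPE 4.0 compounds for 48 h at 37 °C, 5% CO2. Viability read as ATP by CellTiter-Glo luminescence, normalised to DMSO-only (100%) and media-only (0%) wells.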

[2] = Quantitative High-Throughput drug screen in 47 multiple myeloma cell lines against the NCATS MIPE library collection: NCIH929_DSMZ cell viability assay (AID 1918978); also: nearly all actives have a fitted effect of over 35% in size
How it was run: as §1

[3] = Quantitative High-Throughput drug screen in 47 multiple myeloma cell lines against the NCATS MIPE library collection: MM1S_ATCC cell viability assay (AID 1918980); also: nearly all actives have a fitted effect of over 45% in size
How it was run: as §1

[4] = Quantitative High-Throughput drug screen in 47 multiple myeloma cell lines against the NCATS MIPE library collection: KMS34_JCRB cell viability assay (AID 1918985); also: nearly all actives have a fitted effect of over 40% in size
How it was run: as §1

[5] = Quantitative High-Throughput drug screen in 47 multiple myeloma cell lines against the NCATS MIPE library collection: OPM1_PLB cell viability assay (AID 1918989); also: nearly all actives have a fitted effect of over 40% in size
How it was run: as §1

[6] = Quantitative High-Throughput drug screen in 47 multiple myeloma cell lines against the NCATS MIPE library collection: SKMM1_PLB cell viability assay (AID 1919863); conditions: SKMM1 myeloma viability, CellTiter-Glo ATP, 48 h; viability: hits give low values; also: nearly all actives have a fitted effect of over 35% in size; as to viability: series mostly up to about 46 µM
How it was run: as §1

[7] = Quantitative High-Throughput drug screen in 47 multiple myeloma cell lines against the NCATS MIPE library collection: U266_ATCC cell viability assay (AID 1919864); also: nearly all actives have a fitted effect of over 35% in size
How it was run: as §1

[8] = Quantitative High-Throughput drug screen in 47 multiple myeloma cell lines against the NCATS MIPE library collection: XG6_PLB cell viability assay (AID 1919865); also: nearly all actives have a fitted effect of over 40% in size
How it was run: as §1

[9] = Quantitative High-Throughput drug screen in 47 multiple myeloma cell lines against the NCATS MIPE library collection: XG1_PLB cell viability assay (AID 1919866); also: nearly all actives have a fitted effect of over 35% in size
How it was run: as §1

[10] = Quantitative High-Throughput drug screen in 47 multiple myeloma cell lines against the NCATS MIPE library collection: VP6_DJ cell viability assay (AID 1919867); also: nearly all actives have a fitted effect of over 40% in size
How it was run: as §1

[11] = Quantitative High-Throughput drug screen in 47 multiple myeloma cell lines against the NCATS MIPE library collection: PCM6_Riken cell viability assay (AID 1919870); also: nearly all actives have a fitted effect of over 30% in size
How it was run: as §1

[12] = Quantitative High-Throughput drug screen in 47 multiple myeloma cell lines against the NCATS MIPE library collection: OCIMY1_PLB cell viability assay (AID 1918979); also: nearly all actives have a fitted effect of over 35% in size; as to viability: series mostly up to about 46 µM
How it was run: as §1

[13] = Quantitative High-Throughput drug screen in 47 multiple myeloma cell lines against the NCATS MIPE library collection: MM1R_ATCC cell viability assay (AID 1918981); also: nearly all actives have a fitted effect of over 35% in size
How it was run: as §1

[14] = Quantitative High-Throughput drug screen in 47 multiple myeloma cell lines against the NCATS MIPE library collection: LP1_DSMZ cell viability assay (AID 1918982); also: nearly all actives have a fitted effect of over 35% in size
How it was run: as §1

[15] = Quantitative High-Throughput drug screen in 47 multiple myeloma cell lines against the NCATS MIPE library collection: KMS28PE_JCRB cell viability assay (AID 1918983); also: nearly all actives have a fitted effect of over 35% in size
How it was run: as §1

[16] = Quantitative High-Throughput drug screen in 47 multiple myeloma cell lines against the NCATS MIPE library collection: L363_DSMZ cell viability assay (AID 1918984); also: nearly all actives have a fitted effect of over 40% in size
How it was run: as §1

[17] = Quantitative High-Throughput drug screen in 47 multiple myeloma cell lines against the NCATS MIPE library collection: OCIMY7_PLB cell viability assay (AID 1918987); conditions: OCI-MY7 myeloma viability, CellTiter-Glo ATP, 48 h; viability (% of DMSO): at 45.8 µM; also: nearly all actives have a fitted effect of over 65% in size
How it was run: as §1

[18] = Quantitative High-Throughput drug screen in 47 multiple myeloma cell lines against the NCATS MIPE library collection: OCIMY5_PLB cell viability assay (AID 1918988); also: nearly all actives have a fitted effect of over 65% in size
How it was run: as §1

[19] = Quantitative High-Throughput drug screen in 47 multiple myeloma cell lines against the NCATS MIPE library collection: UTMC2_PLB cell viability assay (AID 1919868); conditions: CellTiter-Glo ATP luminescence, 48 h; viability (% of DMSO control): at 45.8 µM; also: nearly all actives have a fitted effect of over 55% in size
How it was run: as §1

[20] = Quantitative High-Throughput drug screen in 47 multiple myeloma cell lines against the NCATS MIPE library collection: PE2_PLB cell viability assay (AID 1919869); also: nearly all actives have a fitted effect of over 35% in size
How it was run: as §1
Potency is read from the fitted curve at half-maximal effect.

O=C(O)c1ccc(-c2cc3cccnc3c(-c3ccc4nonc4c3)n2)cc1
active: Potency [1] 26.4 µM | Potency [2] 26.4 µM | Potency [3] 23.5 µM | Potency [4] 14.8 µM | Potency [5] 20.9 µM | Potency [6] 20.9 µM | Potency [7] 20.9 µM | Potency [8] 20.9 µM | Potency [9] 20.9 µM | Potency [10] 20.9 µM | Potency [11] 29.6 µM

COc1cc2nc(-c3ccc(N4CCN(C)CC4)cc3)nc(NCCN3CCOCC3)c2cc1OC
active: Potency [1] 0.0418 µM | Potency [2] 0.296 µM | Potency [12] 0.148 µM | Potency [13] 0.0118 µM | Potency [14] 0.132 µM | Potency [15] 0.0662 µM | Potency [16] 0.132 µM | Potency [4] 0.0209 µM | Potency [17] 14.8 µM | Potency [18] 0.0187 µM | Potency [5] 0.166 µM | Potency [6] 0.132 µM | Potency [7] 0.0209 µM | Potency [8] 0.166 µM | Potency [9] 0.0372 µM | Potency [10] 0.187 µM | Potency [19] 0.935 µM | Potency [20] 0.148 µM | Potency [11] 0.166 µM

O=C1c2c(O)cc(O)cc2O[C@H](c2cc(O)c(O)c(O)c2)[C@H]1O
active: Potency [1] 18.7 µM | Potency [3] 20.9 µM | Potency [13] 23.5 µM | Potency [14] 20.9 µM | Potency [4] 11.8 µM | Potency [18] 13.2 µM | Potency [6] 20.9 µM | Potency [7] 11.8 µM
inactive: Potency [2] | Potency [5] | Potency [10] | Potency [19] | Potency [20] | Potency [11]

C[N+]1(C)[C@@H]2CC(OC(=O)[C@H](CO)c3ccccc3)C[C@H]1[C@H]1O[C@@H]12 (stereo partly specified)
inactive: Potency [1] | Potency [2] | Potency [12] | Potency [13] | Potency [14] | Potency [15] | Potency [16] | Potency [4] | Potency [5] | Potency [19] | Potency [11]
active: Potency [8] 23.5 µM

O=c1[nH]cnc2c1ncn2[C@H]1CC[C@@H](CO)O1
active: Potency [3] 11.8 µM
inactive: Potency [1] | Potency [12] | Potency [13] | Potency [14] | Potency [18] | viability [6] 151% | Potency [7] | Potency [8] | Potency [20] | Potency [11]

Cc1ccc(F)c(NC(=O)Nc2ccc(-c3cccc4[nH]nc(N)c34)cc2)c1
active: Potency [1] 26.4 µM | Potency [2] 9.35 µM | Potency [14] 16.6 µM | Potency [16] 4.18 µM | Potency [4] 26.4 µM | Potency [17] 4.69 µM | Potency [18] 20.9 µM | Potency [5] 10.5 µM | Potency [7] 16.6 µM | Potency [8] 16.6 µM | Potency [10] 16.6 µM | Potency [19] 8.33 µM | Potency [11] 23.5 µM

CC(C)(C)COc1ccc(-n2cc(C(=O)O)cn2)cc1C#N
inactive: Potency [1] | Potency [2] | Potency [12] | Potency [14] | Potency [16] | Potency [4] | viability [6] 120% | Potency [7] | Potency [8] | Potency [9] | Potency [19] | Potency [11]

CCn1cc(C(=O)O)c(=O)c2ccc(C)nc21
inactive: Potency [1] | Potency [2] | Potency [14] | Potency [15] | Potency [16] | Potency [4] | Potency [5] | viability [6] 130% | Potency [8] | Potency [20] | Potency [11]

CN[C@@H](C)C(=O)N[C@H]1CN(C(=O)CC(C)C)CC[C@H]2CC[C@@H](C(=O)NC(c3ccccc3)c3ccccc3)N2C1=O
active: Potency [2] 11.8 µM | Potency [3] 9.35 µM | Potency [13] 14.8 µM | Potency [17] 10.5 µM | Potency [18] 20.9 µM | Potency [5] 14.8 µM | Potency [8] 1.32 µM | Potency [9] 13.2 µM | Potency [20] 9.35 µM
inactive: Potency [1]

Cc1nnc(C(C)C)n1C1C[C@H]2CC[C@@H](C1)N2CC[C@H](NC(=O)C1CCC(F)(F)CC1)c1ccccc1 (stereo partly specified)
inactive: Potency [1] | Potency [14] | Potency [15] | Potency [16] | Potency [18] | Potency [19]
active: Potency [2] 9.35 µM | Potency [3] 1.05 µM | Potency [7] 11.8 µM | Potency [8] 4.69 µM | Potency [10] 23.5 µM

Nc1ncnc2c1nc(Cl)n2[C@@H]1O[C@H](CO)[C@@H](O)[C@@H]1O
active: Potency [1] 7.43 µM | Potency [2] 8.33 µM | Potency [14] 20.9 µM | Potency [4] 11.8 µM | Potency [17] 10.5 µM | Potency [18] 0.418 µM | Potency [7] 14.8 µM | Potency [8] 1.18 µM | Potency [9] 16.6 µM | Potency [10] 1.32 µM | Potency [20] 0.235 µM

CC1(C)CCC(CN2CCN(c3ccc(C(=O)NS(=O)(=O)c4ccc(NCC5CCOCC5)c([N+](=O)[O-])c4)c(Oc4cnc5[nH]ccc5c4)c3)CC2)=C(c2ccc(Cl)cc2)C1
active: Potency [1] 18.7 µM | Potency [2] 23.5 µM | Potency [12] 10.5 µM | Potency [3] 23.5 µM | Potency [13] 14.8 µM | Potency [14] 18.7 µM | Potency [15] 16.6 µM | Potency [4] 16.6 µM | Potency [17] 0.59 µM | Potency [18] 0.0148 µM | Potency [5] 5.26 µM | Potency [6] 20.9 µM | Potency [20] 16.6 µM | Potency [11] 0.148 µM

CC(C)(C(=O)NCC(F)(F)C(F)(F)F)C(=O)N[C@@H]1C(=O)Nc2ccccc2-c2ccccc21
inactive: Potency [1] | Potency [12] | Potency [14] | Potency [15] | Potency [4] | Potency [18] | viability [6] 128%
active: Potency [2] 16.6 µM | Potency [3] 13.2 µM | Potency [8] 16.6 µM | Potency [20] 18.7 µM | Potency [11] 3.32 µM
